Results as given in PubChem BioAssay AID1476 (National Center for Advancing Translational Sciences (NCATS), 2009).
About 4,500 (2.2%) of roughly 200,000 compounds were called active. Inconclusive results (about 12%) are left out. The call rests on the fitted dose curve; in most records, active means well fitted inhibition curve with a large enough effect; inconclusive means small, poorly fitted or top-dose-only effect, or effect the other way; inactive means flat fitted curve, though single readings scatter. What follows is part of a selection rich in actives, with near analogues and random picks from the rest.

These compounds were tested against Cruzipain (Trypanosoma cruzi) (UniProt P25779) (assay: qHTS Assay for Promiscuous and Specific Inhibitors of Cruzain (without detergent)). Conditions: purified cruzain, Z-FR-AMC fluorescence, no detergent.
Sequence of Cruzipain (Trypanosoma cruzi) (P25779 123-467 limits assumed): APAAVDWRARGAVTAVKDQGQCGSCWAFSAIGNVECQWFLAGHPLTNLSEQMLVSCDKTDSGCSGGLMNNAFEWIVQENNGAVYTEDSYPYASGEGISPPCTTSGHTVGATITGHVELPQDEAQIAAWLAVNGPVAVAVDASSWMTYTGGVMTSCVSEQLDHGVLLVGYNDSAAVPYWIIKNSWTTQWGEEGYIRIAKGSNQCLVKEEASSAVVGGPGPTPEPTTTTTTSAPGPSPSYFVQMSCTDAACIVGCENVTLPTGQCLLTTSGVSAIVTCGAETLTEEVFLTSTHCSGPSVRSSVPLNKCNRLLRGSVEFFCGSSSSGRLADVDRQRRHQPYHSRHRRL
In short: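 Purified cruzain at 1.5 nM, pre-incubated 15 min with compound at room temperature in 100 mM sodium acetate pH 5.5, 5 mM DTT, 0.00005% Triton X-100. Reaction started with 2 uM Z-FR-AMC; AMC fluorescence increase over 60 s gives rate.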
Further: nearly all actives have a fitted effect of over 40% in size.
Potency means the concentration at half of the fitted maximal effect.
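Wherever max response, negative = inhibition is given: plate controls were enzyme without inhibitor for no effect and buffer without enzyme for full effect.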

| SMILES | max response, negative = inhibition | Potency |
| --- | --- | --- |
| O=C(CC(c1cccs1)N1Cc2ccccc2C1=O)Nc1ccc(F)cc1F (stereo unspecified) | -15.6% (inactive) | – |
| COc1ccc(-c2onc(C)c2C)cc1S(=O)(=O)NCC1CCN(Cc2cccc(F)c2)CC1 | 0.417% (inactive) | – |
| CCOC(=O)C1CCN(c2nc3c(S(=O)(=O)c4ccc(CC)cc4)nnn3c3ccc(Cl)cc23)CC1 | -25.4% (inactive) | – |
| COc1ccc(N2C(=O)CS(=O)(=O)C23C(=O)N(Cc2ccc(C)cc2)c2ccccc23)cc1Cl (stereo unspecified) | – | 2.51 µM (active) |
| N#Cc1ccccc1Cn1cnc2nc3c(cc2c1=O)CCCC3 | 2.69% (inactive) | – |
| CCCn1c(=O)c2c(C(F)(F)F)cc(-c3cccs3)nc2n(CCC)c1=O | – | 6.31 µM (active) |
| CCCc1cc(=O)[nH]c(SCC(=O)c2cc(C)n(CCC)c2C)n1 | -4.28% (inactive) | – |
| Brc1ccc2c(c1)NC(c1cccnc1)=NC(c1ccccc1)=N2 | 2.72% (inactive) | – |
| CCOCCCNC(=O)c1ccc2nc(CCc3ccccc3)oc2c1 | -6.83% (inactive) | – |
| CCC(CC)c1nn2cc(-c3ccccc3)nc2s1 | -2.39% (inactive) | – |
| CCn1c2ccccc2c2cc(NC(=O)COC(=O)c3cc(S(=O)(=O)N4CCCCC4)ccc3Cl)ccc21 | – | 6.31 µM (active) |
| Cc1nc(NC(=O)CN(C)S(=O)(=O)c2ccc(Cl)cc2)sc1C | -3.63% (inactive) | – |
| O=C(NCc1ccc(Cl)cc1)c1ccc2c(c1)nnn2C1CCCC1 | -10.2% (inactive) | – |
| N#CC1=C(SCc2ccccc2)NC(=O)C(C#N)C12CCCC2 (stereo unspecified) | -1.74% (inactive) | – |
| Cc1noc2ncnc(NCc3ccccc3Cl)c12 | -9.31% (inactive) | – |
| Cc1ccc(C(=O)Nc2nnc(-c3cccs3)s2)cc1C | – | 15.8 µM (active) |
| CCOc1ccccc1C1CC(c2cccc(NS(C)(=O)=O)c2)=NN1C(=O)c1ccccc1 (stereo unspecified) | 4.98% (inactive) | – |
| CCc1ccc2c(c1)C1(NN=C(c3ccccc3)S1)C(=O)N2 (stereo unspecified) | -24.1% (inactive) | – |
| O=C1CN(c2nc(-c3ccccc3)c3cc(Br)ccc3n2)c2ccccc2N1 | – | 12.6 µM (active) |
| O=C(Nc1ccc(F)cc1F)c1ccc2c(=O)n3c(nc2c1)CCCCC3 | -3.34% (inactive) | – |
| Cc1ccc(-c2nc3ccccn3c2Nc2c(C)cccc2C)o1 | 0.509% (inactive) | – |
| Nc1c(C(=O)NCc2ccccc2)nnn1Cc1cccc(Cl)c1 | -27.5% (inactive) | – |
| CCS(=O)(=O)N1Cc2ccccc2CC1C(=O)Nc1nc2ccc(F)cc2s1 (stereo unspecified) | – | 12.6 µM (active) |
| CC(C)(C)c1ccc(OCC(=O)N2CCC(c3nc4ccccc4s3)CC2)cc1 | -14.4% (inactive) | – |
| CCOC(=O)c1csc(NC(=O)Nc2cccc(OC)c2)n1 | 8.19% (inactive) | – |
| Cc1nc(SCC(=O)Nc2cc(C)on2)c2c(C)c(C)sc2n1 | -4.16% (inactive) | – |
